This passage reports growth results from PubChem BioAssay (NCI).

Structures are written as SMILES. Compounds without any hit were thinned out: in the full panel of roughly 83,000, 20% have a hit.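 48-hour exposure, single concentration, 96-well plates; percent growth endpoint where 0 means no net growth. Active: below 10.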 Unmarked numbers belong to inactive results. The source made the active and inactive calls.

The assay relates to CCRF-CEM leukemia. Briefly: NCI-60 one-dose screen, 48 h (100 = growth as untreated, 0 = no growth, -100 = all killed). The settings on record: 10 µM unless noted. Here is the method:
Growth inhibition of the CCRF-CEM human tumor cell line is measured as a screen for anti-cancer activity. Cells are grown in 96 well plates and exposed to the test compound for 48 hours. Compounds are tested at a single concentration, which is 10^-5 M for most compounds. The reported endpoint is percent growth (GI% or GIPRCNT), where numbers from 0 - 100% represent growth inhibition, and numbers from -100% - 0 represent cell death. For example, a value of 40 represents 60% growth inhibition. A value of 0 means no net growth occurred over the course of the experiment. A value of -40 indicates 40% of cells at the beginning of the experiment died by the end of the experiment. A value of -100 means all cells are dead at the end of the experiment.
NCI-60 Human Tumor Cell Lines Screen was performed using the standard one-dose NCI protocol, which is described in more detail at https://dtp.cancer.gov/discovery_development/nci-60/default.htm.
Compounds with GIPRCNT values below 10 were considered active. Activity score was based on GIPRCNT using the following formula: […]
Score is 0 for GIPRCNT values of 100 or above, 50 for GIPRCNT values of 0, and 100 for GIPRCNT values of -100.
Turning to `CCCc1nn(C)c2c(=O)[nH]c(-c3cc(S(=O)(=O)N4CCN(C)CC4)ccc3OCC)nc12`, the growth is 108%.

Regarding `CSc1nc2c(c(=O)n1C)C(c1ccccc1)C1=C(N2)/C(=C/c2ccccc2)CCC1` (stereo not given), the growth is 20.6%.

Regarding `O=C(Nc1ccc(Cl)cc1)c1cc2c(cc1O)[nH]c1ccccc12`, the growth is 18.1%.

Regarding `Cc1cc(NCCCNc2ccnc3cc(Cl)ccc23)nc(N2CCN(C)CC2)n1`, the growth was 26.1%.

As for `O=C(Cn1ccnc1)NC(c1ccccc1)c1ccccc1`, the growth is 108%.

For `COc1ccc(C2CC(c3cccc(Nc4ccnc5cc(Cl)ccc45)c3)=NN2C=O)cc1` (stereo not given), the growth was 7.54% (active).

As to `COc1cccc2c1O/C(=C\c1c([N+](=O)[O-])ncn1C)C2=O`, the growth is -7.36% (active).

With `C/C(=N/N=C(N)N)c1ccc(Cl)cc1`, the growth is 87.9%.

On to `O=C1Nc2ccc(F)cc2/C1=C/c1nc(-c2ccc(F)cc2)n2ccccc12`, for which the growth is 103%.

On to `COc1cc(NC(=O)c2cc3ccccc3cc2O)c(OC)cc1Cl`, for which the growth was -17.4% (active).

As to `Cc1c(C(N)=O)sc2nc(SCC(=O)Nc3ccc(Cl)cc3)n(-c3ccccc3)c(=O)c12`, the growth is 86.3%.

As for `O=[N+]([O-])c1ccc(Oc2cccc(C(F)(F)F)c2)c([N+](=O)[O-])c1`, the growth is 14.7%.

Regarding `COc1ccc2c(c1)C(=O)c1c-2c(OCCN(C)C)nc2cc(OC)ccc12`, the growth was 13.7%.

`CCOC(=O)c1c(NC(=O)C2CCCCC2C(=O)O)sc2c1CCCC2` (stereo not given): the growth is 99.6%.

`Clc1cc(Cl)c(OCC#CI)cc1Cl`: the growth was 27.8%.

On to `Cc1ccc2c(c1)C(=O)/C(=C/c1ncc([N+](=O)[O-])n1C)O2`, for which the growth is 0.686% (active).

With `Nc1ncc(-c2cnn(C3CCNCC3)c2)cc1-c1nc2cc(Cl)ccc2o1`, the growth was -100% (active).

Regarding `CC(c1cc(Cl)ccc1O)c1cc(Cl)ccc1O`, the growth is 33.5%.

With `CCN1C[C@@H](C)n2c(c(O)c3c(=O)n(Cc4ccc(F)c(Cl)c4)nc(C(=O)NC)c32)C1=O`, the growth is 40.4%.

Consider `O=C1/C(=C/c2ccc([N+](=O)[O-])o2)Oc2ccc(Br)cc21`, for which the growth is 66.2%.

For the molecule `OC(c1cc(C(F)(F)F)nc2c(C(F)(F)F)cccc12)C1CCCCN1` (stereo not given), the growth was 65.2%.

For `c1cncc(CNc2ccccc2-c2nnc(Nc3ccc4c(c3)OCO4)o2)c1`, the growth was 19%.

For the molecule `C=C(C)[C@H]1CC/C(C)=C/CC[C@]2(C)O[C@H]2CC/C(COC(C)=O)=C\C1=O`, the growth was 103%.

As for `COC(=O)[C@]12CC[C@@H](C)[C@H](C)[C@@H]1C1=CC[C@@H]3[C@@]4(C)C=C(O)C(=O)[C@@]5(C)COC(=C54)C[C@@]3(C)[C@]1(C)CC2`, the growth is -60.8% (active).

In the case of `c1coc([C@@H]2C[C@@H]3Cc4ccc5ccccc5c4N2O3)c1`, the growth is 79%.

Take `Clc1ccc(-c2nc(-c3cccs3)no2)c(Cl)c1`: the growth is 86%.

As for `COc1ccc(-c2cc(C(=O)Nc3nc4cc(C)c(C)cc4s3)nc3cc(-c4ccccc4)nn23)cc1OC`, the growth was 84.2%.

In the case of `CN(C)c1ccc2[nH]c3c(C(N)=O)cc(=O)c(=O)c=3oc2c1`, the growth is 11.9%.

In the case of `CCc1[nH]nc(-c2ccc(OC)cc2)c1-c1ccccc1OCCN(CC)CC`, the growth is 84.5%.

As to `Nc1ccc(C2=Nc3cccc4cccc(c34)S2)cc1`, the growth is 68.4%.

Take `Cn1c(=O)c2c(nc(Br)n2CCC(=O)Nc2ccc(F)cc2)n(C)c1=O`: the growth is 99.5%.

Turning to `O=C(CCc1nnc2sc(-c3ccc(Cl)cc3Cl)nn12)c1nc2ccccc2[nH]1`, the growth is 10.9%.

Turning to `CCCn1cnc2c1c(=O)n(CCCCC(C)=O)c(=O)n2C`, the growth is 109%.

Regarding `CN(C)c1ccc2c(c1)/C(=N/O)c1ccccc1-2`, the growth was 83.8%.

As for `N#Cc1cccc(/C=C(/C(=O)c2ccccc2)c2ccccc2)c1`, the growth was 2.7% (active).

As to `COc1cc(C2CC(=O)Nc3c2cc(Br)c2ccccc32)cc(Br)c1OC` (stereo not given), the growth was 11.1%.

Turning to `O=C1/C(=C/c2ccc3cccc(Cl)c3n2)SC(=S)N1CCc1ccc(O)cc1`, the growth was 6.53% (active).

For the molecule `COc1cc2c(c(OC)c1OC)-c1ccc(NN(C(=O)c3ccccc3)C(=O)c3ccccc3)c(=O)cc1[C@@H](NC(C)=O)CC2` (tested in a mixture with another compound), the growth was 41.9%.

Consider `Cc1cc(O)c2c(c1)C[C@H]1[C@@H]3CC[C@H]4CC(=O)CC[C@]4(C)[C@H]3CC(=O)[C@]21C`, for which the growth was 58.8%.

With `Cc1ccc(C(C)C)cc1NC(=O)Nc1ccc([N+](=O)[O-])cc1`, the growth was -14.5% (active).
